High-throughput results as filed in PubChem BioAssay.
Tau fibril ThT: tau fibrillization inhibition (ThT binding). recombinant tau K18 P301L, heparin-induced fibrillization, ThT fluorescence. Potency, µM (titrated, usually from 57.4 µM), for inactives: at the top dose activity, negative = inhibition, usual class: inhibitors. actives 2.1% (n = 270,000). AID 1460; further: nearly all actives have a fitted effect of over 55% in size
Target sequence (P10636 561-689 P618L limits assumed): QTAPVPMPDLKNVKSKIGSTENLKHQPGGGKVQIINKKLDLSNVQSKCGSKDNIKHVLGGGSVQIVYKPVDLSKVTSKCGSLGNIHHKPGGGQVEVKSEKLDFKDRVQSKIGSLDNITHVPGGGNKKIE
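In this qHTS, human K18 P301L tau is incubated with compound and heparin for 6 hr at 37 C, and Thioflavin T fluorescence then reports fibril load.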
GoLoco inh red: blocks human Gai1 binding to RGS12 GoLoco peptide, red readout; Gai1:RGS12 GoLoco peptide FP, rhodamine, 10 min; P63096; AID 880; Potency, µM (series often up to 61.6 µM), without a hit: at the highest dose activity, negative = inhibition, usual class: inhibitors; actives 0.44% (n = 230,000); active means well fitted inhibition curve with a large enough effect, not every such curve was filed as active; inactive means no such curve, though single readings can be large or run the other way; further: nearly all actives have a fitted effect of over 30% in size
Target sequence (P63096 whole entry, looked up): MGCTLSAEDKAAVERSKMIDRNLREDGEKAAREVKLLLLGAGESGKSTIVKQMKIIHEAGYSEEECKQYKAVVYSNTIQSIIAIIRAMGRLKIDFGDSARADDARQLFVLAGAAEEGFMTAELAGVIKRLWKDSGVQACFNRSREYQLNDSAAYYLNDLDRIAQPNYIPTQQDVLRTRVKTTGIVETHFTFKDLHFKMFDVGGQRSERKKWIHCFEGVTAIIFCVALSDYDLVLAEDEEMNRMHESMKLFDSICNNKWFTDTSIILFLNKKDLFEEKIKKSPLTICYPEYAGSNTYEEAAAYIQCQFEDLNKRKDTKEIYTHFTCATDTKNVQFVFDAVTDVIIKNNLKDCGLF
Tau fluor cs: counter-screen for tau fibril formation inhibitors; tau K18 P301L (four-repeat tau fragment) Alexa594 fluorescence, heparin fibrillization; Potency, µM (titrated, usually from 57.7 µM), without a hit: at the highest dose activity change, negative = decrease; actives 0.93% (n = 280,000); further: nearly all actives have a fitted effect of over 55% in size
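Human K18 P301L tau (15 uM unlabeled plus 0.24 uM Alexa 594-labeled, final) in 100 mM sodium acetate pH 7 was mixed with compound and 20 uM heparin and incubated 6 hr at 37 C.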
TRb-SRC2 inh: TRbeta-SRC2 interaction inhibition. P10828. TRbeta-SRC2 peptide binding, fluorescence polarization; receptor liganded with 1 µM T3. Potency, µM (doses to about 106 µM), inactives show at the top dose activity change, negative = inhibition, actives largely listed as inhibitors. actives 0.065% (n = 280,000);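 further: plate controls were bound peptide for no effect and peptide without receptor for full effect; nearly all actives have a fitted effect of over 50% in size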
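Decrease in fluorescence polarization of 20 nM Texas Red SRC2 coactivator peptide flagged inhibition of its binding to 0.6 uM TRb LBD; 1 uM T3 included, incubation 5 hr, ex 555/em 632 nm.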
Tau fibril FP: inhibitors of human tau fibril formation | Potency, µM (titrated, usually from 57.7 µM), for inactives: top-dose activity, negative = inhibition, most hits filed as inhibitors | actives 0.39% (n = 280,000) | K18 P301L tau heparin fibrillization, Alexa594 FP, 6 h; further: nearly all actives have a fitted effect of over 55% in size
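Human K18 P301L fragment (15 uM unlabeled plus 0.24 uM Alexa 594-labeled) in 100 mM sodium acetate pH 7 with compound, aggregation induced by 20 uM heparin for 6 hr at 37 C. ThT (30 uM) added for 1 hr, then Alexa 594 FP read.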
TexasRed fluor: counter-screen for TRb-SRC2 inhibitors: fluorescence interference; actives 0.29% (n = 280,000); Potency, µM (titrated, usually from 106 µM), inactives show at the top dose fluorescence change, negative = quenching; AID 1479; TRb/SRC2 Texas Red total fluorescence interference; active means well fitted curve in either direction with a large enough effect; inconclusive means small, poorly fitted or top-dose-only effect
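Human TRb ligand-binding domain at 0.6 uM with 20 nM Texas Red SRC2 peptide in Tris buffer containing 1 uM T3 and 5% DMSO, incubated with compound 5 h at ambient temperature. Total fluorescence (555/632 nm) calculated as parallel + 2 × perpendicular.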
* hit, by the source's call; ? = inconclusive; . = no result shown; ! = a repeat was not active; [ ] = dose if it differs, or a comment. This is a sample that favours compounds with a hit; in the whole collection about 3.2% have one here. Unless noted, the call rests on the fitted dose curve; in most records, active means well fitted curve in the direction sought with a large enough effect; inconclusive means small, poorly fitted or top-dose-only effect, or another doubt; inactive means no such curve, though single readings can be large; an effect the other way counts as inactive or inconclusive. Unless noted, on the % scale 0 is the no-effect control and ±100 the full control effect; potency means the concentration at half of the fitted maximal effect.

SMILES	Tau fibril ThT	GoLoco inh red	Tau fluor cs	TRb-SRC2 inh	Tau fibril FP	TexasRed fluor
OCCN(CCO)c1ncnc2nc[nH]c12	.	-1%[14.2 µM]	.	.	.	.
CCN1C(=O)[C@H]2[C@H]3[C@H](O)[C@H](O)C/C(=N/OC/C=C(\C)CCC=C(C)C)[C@H]3CC[C@@H]2C1=O	-2%[11.5 µM]	.	-3%[11.6 µM]	2%[11.2 µM]	-4%[11.6 µM]	-1%[11.2 µM]
CC(C)c1ccc2cc(C(C)C)ccc2c1	.	.	.	-2%[201 µM]	.	3%[201 µM]
O=C(Nc1ccc(Cl)cc1)Nc1cccc2nsnc12	?	-3%	?	-2%	14µM*	2%
CN1C(=O)/C(=C\c2cc(N=Nc3ccccc3)ccc2O)SC1=S	3.5µM*	225%	4.5µM*[quencher]	10%	?	9%
COc1cc(N=c2ssnc2Cl)cc(OC)c1	-1%	16µM*	-9%	1%	3%	-5%
CCOc1ccc(-c2n[nH]c(C)c2-c2ccccc2OC)c(O)c1	0%	12%	-6%	12%	4%	1%
COC(=O)CN(Cc1ccccc1)S(=O)(=O)c1ccc(OC)c(OC)c1	16µM*	.	-23%	7%	?	-1%
O=C1CC(/C=C/c2ccccn2)=Nc2ccccc2N1	?	6%	-12%	-2%	4%	2%
CC1(C)CC(=O)C(CC2=C(O)CC(C)(C)CC2=O)C(=O)C1	14µM*	-4%	-22%	-11%	28µM*	-2%
COC(=O)C1=C(C)NC(=O)/C1=C\c1cc(C)n(-c2cc(C)cc(C)c2)c1C	20µM*	2%	?	2%	1%	3%
CC(=O)Nc1ccc(C2Sc3ccccc3NC3=C2C(=O)c2ccccc23)cc1 (configuration not stated)	?	.	11µM*[quencher]	3%	?	-5%
CCN(CC)c1ccc(NC(=O)c2sc3nc(-c4ccccc4)cn3c2C)cc1	2.2µM*	.	?	2%	13%	-1%
N=C1CCC(=N)c2c1c(O)c1ccccc1c2O	13µM*	8%	?	32µM*	25µM*	45µM*[fluorescent]
CCc1ccccc1NS(=O)(=O)c1ccc(-c2coc(C)n2)cc1	11%	.	-1%	-20%	3%	11µM*[quencher]
CCN1C(=O)/C(=C/C=C2\C=CN(CC)c3ccccc32)SC1=S	2.2µM*	12%	?	4%	?	-3%
CC(C)=NO[C@@H](C)c1cn([C@H](CO)Cc2ccccc2)nn1	0%[11.5 µM]	.	0%[11.6 µM]	-2%[11.2 µM]	6%[11.6 µM]	-6%[11.2 µM]
Nc1c(O)ccc2c1C(=O)c1ccccc1C2=O	14µM*	116%	?	?	?	?
COc1cc2c(cc1NC(=O)Nc1ccccc1)oc1ccccc12	2%	5%	7.1µM*[quencher]	1%	-8%	-4%
CCOc1cc(/C=C2\SC(=S)N(Nc3ccccc3)C2=O)ccc1O	11µM*	318%	13µM*[quencher]	?	1%	28%
CCCCOC(=O)c1cccc(NC(=O)/C=C/c2ccccc2Cl)c1	7%	.	?	-8%	10µM*	-15%
Cc1c(NC(=O)/C(C#N)=C/c2ccc(-c3ccc(Cl)c(Cl)c3)o2)c(=O)n(-c2ccccc2)n1C	16µM*	15%	-17%	8%	8%	-5%
Nc1nc(-c2nn(Cc3ccccc3F)c3ncccc23)ncc1C1CC1	.	.	.	-6%	.	-8%
Cc1cc(Nc2ccc(Cl)cc2)nc(NCc2ccccc2)n1	-18%	5%	18µM*[quencher]	4%	?	-6%
CCC(=O)N/N=C/c1ccc(-c2ccc(Cl)cc2)o1	?	-5%	-9%	0%	7%	-6%
SMILES	Tau fibril ThT	GoLoco inh red	Tau fluor cs	TRb-SRC2 inh	Tau fibril FP	TexasRed fluor
Cc1cccc(OCC(=O)N/N=C\c2cn(C)c3ccccc23)c1	-1%	13%	-24%	4%	4%[2.34 µM]	-6%
N#Cc1cccc(NC(=O)N2CCC3(CC2)CCN(C(=O)c2csnn2)CC3)c1	.	2%	.	.	.	.
CC1C(=O)Nc2ccccc2N1C(=O)C1CC1 (configuration not stated)	-12%	0%	-16%	4%	-5%	1%
Cc1ccc(C(=O)NCC(=O)OCc2cc(=O)n3nc(C4CCCCC4)sc3n2)cc1	?	.	-5%	4%	-3%	-14%
S=C(Nc1ccc(Nc2ccccc2)cc1)NC1CCCCCC1	-16%	4%	10µM*[quencher]	2%	9%	-3%
O=[N+]([O-])c1ccc2c(c1Nc1ccccc1Cl)=NC1(CCCCC1)N=2	-20%	-23%	-15%	9%	0%	-1%
CCOc1c(OC(C)=O)ccc(/C=C/c2ccc3cccc(OC(C)=O)c3n2)c1[N+](=O)[O-]	6.3µM*	-13%	8.9µM*[quencher]	1%	?	-9%
Cc1ccc(Nc2nnc(-c3cc4c(ccc5ccccc54)oc3=O)s2)cc1	?	.	-7%	?	7%	0.032µM*[quencher]
Cc1nc(NC(=O)c2ccccc2)sc1-c1csc(NCc2ccccc2)n1	?	16%	13µM*[quencher]	-4%	?	-6%
Cc1nc(Nc2ccc(C(=O)O)cc2)sc1-c1ccccc1	-1%	17%	-7%	13%	0%	-1%
CN(C)c1ccc(C(=O)Nc2cccc(-c3nc4cccnc4s3)c2)cc1	3%	.	-10%	0%	?	-1%
COc1cc(N=Nc2c(O)c3ccccc3[nH]c2=O)c(OC)cc1N=Nc1ccccc1	7.1µM*	40%	?	-13%	-12%	-6%
CCc1cc2c(cc3c(=O)n(CCCC(=O)NCc4cccc(Br)c4)ncn32)s1	?	.	-7%	8%	-3%	3%
CCn1c(CSc2nnc(-c3ccncc3)n2C)nc2cc(C(=O)O)ccc21	-20%	14µM*	-3%	40µM*	-8%	45µM*[fluorescent]
COc1cc2c(cc1NC(=S)Nc1cccc(C(F)(F)F)c1)oc1ccccc12	?	-6%	13µM*[quencher]	2%	?	-1%
